Measurements from PubChem BioAssay (NCATS).
Records with an inconclusive call do not appear. Calls of active or inactive are those of the source. Calls come from the whole dose curve; as a rule, active = well fitted curve in the direction sought with a large enough effect; inconclusive = small, poorly fitted or top-dose-only effect, or another doubt; inactive = no such curve, though single readings can be large or run the other way.

biological target: Thioredoxin reductase 1, cytoplasmic (Rattus norvegicus) (UniProt O89049); test: qHTS Assay for Substrates of Mammalian Selenoprotein Thioredoxin Reductase 1 (TrxR1) (AID 488772); conditions: purified TrxR1, NADPH consumption substrate assay; series mostly up to 57.1 µM; activity change, negative = NADPH consumption: at the top concentration;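 note: 0% is about no effect; a drop in NADPH fluorescence below the no-compound background marks a TrxR1 substrate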
Source text: The selenoprotein thioredoxin reductase (TrxR; EC 1.8.1.9) is a FAD containing homodimeric pyridine nucleotide-disulfide oxidoreductase with many cellular roles. Together with NADPH and its prime substrate thioredoxin (Trx), the enzyme forms the core of the Trx system. The mammalian Trx system exerts a wide spectrum of functions including redox regulation, antioxidant defense, regulation of transcription factors as well as support of cell growth and replication. Many of these functions involve the reduction of Trx, which may subsequently reduce a number of different substrates including ribonucleotide reductase, peroxiredoxins or NFkB. Mammalian TrxR itself also has a broad substrate specificity, reducing both protein and non-protein substrates, including low molecular weight compounds such as dehydroascorbate, lipoic acid, ubiquinone, and juglone. In addition, several drugs in clinical use for anticancer treatment are indeed known to target TrxR1.
This BioAssay is a validation of an NADPH fluorescence-based, dual-purpose qHTS rTrxR1 assay designed to find potential inhibitors and substrates of rTrxR1. For this particular BioAssay, actives are potential substrates. See related BioAssay for inhibitors data deposition.
Assay protocol: 2 uL of reagents (buffer in column 4 as negative control and 90 nM rTrxR1 in columns 1-3 and 5-48) were dispensed into Greiner black solid-bottom 1,536-well assay plates, followed by 1 uL of NADPH (400 uM final concentration) to each well. The plates were centrifuged at 1000 rpm for 15 seconds and subsequently incubated for 5 min at room temperature (~22 deg C) to allow for rTrxR1 reduction. Compounds (23 nL) were then transferred via Kalypsys pin tool equipped with 1536-pin array (10 nL slotted pins, V&P Scientific, San Diego, CA). In addition, a duplicate 2-fold serial dilution of the control compounds auranofin, a known gold-based TrxR1 inhibitor, and juglone (5-hydroxy-1,4-naphthoquinone), a natural TrxR1 substrate, were pin-transferred to columns 2 and 3, respectively. After incubation for 15 min at room temperature (~22 deg C), 1 uL of selenite (400 uM final concentration) were dispensed to each well. The plate was immediately transferred to a ViewLux high-throughput CCD imager (PerkinElmer), wherein kinetic measurements of NADPH fluorescence (Ex 340 nm, Em 450 nm) were acquired (8 minute kinetic read, see Table 1). Read 1 was utilized to assess the capacity of a compound to serve as an rTrxR1 substrate, i.e. a decrease in NADPH fluorescence compared to the no-compound background is an indication of a substrate behavior for that particular compound. For inhibitory activity of a compound, delta values, computed as the difference in fluorescence intensity between the first and last reads of an 8-minute time kinetic window, were used. All reagents were diluted in an assay buffer consisting of 50 mM Tris-HCl, pH 7.5, 2 mM EDTA, and 0.01% Tween-20.
Throughout the screen, reagent bottle and all liquid lines were made light-tight to minimize reagent degradation. All screening operations were performed on a fully integrated robotic system (Kalypsys, San Diego, CA) containing one RX-130 and two RX-90 anthropomorphic robotic arms (Staubli, Duncan, SC). Library plates were screened starting from the lowest and proceeding to the highest concentration, and a 'double-pinning' step of the highest concentration was required to access higher concentrations of compounds. Vehicle-only plates, with DMSO being pin-transferred to the columns 5-48, were inserted uniformly at the beginning and the end of each library in order to monitor and record any shifts in the background, which can be affected by reagent dispensers or loss in enzyme activity over time. Screening data were corrected, normalized, and concentration-effect relationships were derived by using publicly-available curve fitting algorithms developed in-house (http://ncgc.nih.gov/pub/openhts).

Thioredoxin reductase 1, cytoplasmic (Rattus norvegicus), sequence (O89049 whole entry, looked up): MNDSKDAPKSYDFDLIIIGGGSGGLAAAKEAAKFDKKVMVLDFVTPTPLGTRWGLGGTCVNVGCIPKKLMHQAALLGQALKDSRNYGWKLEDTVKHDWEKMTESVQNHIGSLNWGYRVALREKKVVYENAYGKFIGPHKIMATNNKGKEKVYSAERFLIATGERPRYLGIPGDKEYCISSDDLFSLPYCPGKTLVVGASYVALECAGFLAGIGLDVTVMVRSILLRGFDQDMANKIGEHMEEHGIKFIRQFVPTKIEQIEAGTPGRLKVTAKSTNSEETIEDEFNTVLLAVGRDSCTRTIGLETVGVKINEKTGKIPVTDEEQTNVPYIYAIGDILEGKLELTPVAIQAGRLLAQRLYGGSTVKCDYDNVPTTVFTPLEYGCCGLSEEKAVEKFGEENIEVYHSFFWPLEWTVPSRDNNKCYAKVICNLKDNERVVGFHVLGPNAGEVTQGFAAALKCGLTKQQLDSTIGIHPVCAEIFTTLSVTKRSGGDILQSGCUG

SMILES	outcome	activity change, negative = NADPH consumption
CC(C)N(CCC(C(N)=O)(c1ccccc1)c1ccccn1)C(C)C (stereo not given)	inactive	
O=C(CCCN1CCC2(CC1)C(=O)NCN2c1ccccc1)c1ccc(F)cc1		-5.81% (inactive)
Cc1ncsc1CCCl		2.5% (inactive)
NCCc1ccc(O)cc1		-12.8% (inactive)
O=C(O)CCCc1ccc(N(CCCl)CCCl)cc1		-8.23% (inactive)
C=C(C)[C@H]1CN[C@H](C(=O)O)[C@H]1CC(=O)O		-11% (inactive)
CC(C)c1cccc(C(C)C)c1O		-10.1% (inactive)
O=c1[nH]oc2c1CCNC2		-7.47% (inactive)
CC(C)(C)NCC(O)c1ccccc1Cl (stereo not given)		-10.7% (inactive)
CCCCC/C=C\C/C=C\C/C=C\C/C=C\CCCC(=O)NCC(=O)O		1.15% (inactive)
CN1C(=O)CCS(=O)(=O)C1c1ccc(Cl)cc1 (stereo not given)		-3.27% (inactive)
COc1ccc2c(c1OC)C(=O)O[C@H]2[C@@H]1c2cc3c(cc2CCN1C)OCO3		-12% (inactive)
CC(NC(C)(C)C)C(=O)c1cccc(Cl)c1 (stereo not given)		4.78% (inactive)
CCC1(c2ccc(N)cc2)CCC(=O)NC1=O (stereo not given)		-11.4% (inactive)
O=P1(N(CCCl)CCCl)NCCCO1 (stereo not given)		5.95% (inactive)
